Test results as given in PubChem BioAssay (NCI).
The panel holds about 83,000 compounds, 20% with a hit somewhere; the sample as a whole holds those more often.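 Each cell line was grown in a 96-well plate and treated with one concentration of compound for 48 hours. Values below 10 were considered active.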 Values without a mark were called inactive. Activity calls are given as the source filed them.

Key:
Test in all cases: NCI-60 one-dose screen, 48 h (100 = growth as untreated, 0 = no growth, -100 = all killed)
Conditions in all cases: 10 µM unless noted
DU-145 prostate = system: DU-145 prostate
K-562 leukemia = system: K-562 leukemia
MALME-3M melanoma = system: MALME-3M melanoma
MDA-MB-231 breast = system: MDA-MB-231 breast
SF-268 CNS = system: SF-268 CNS
SF-295 CNS = system: SF-295 CNS
SF-539 CNS = system: SF-539 CNS
M14 melanoma = system: M14 melanoma

Structure (SMILES) | growth (DU-145 prostate) [%] | growth (K-562 leukemia) | growth (MALME-3M melanoma) [%] | growth (MDA-MB-231 breast) [%] | growth (SF-268 CNS) [%] | growth (SF-295 CNS) [%] | growth (SF-539 CNS) [%] | growth (M14 melanoma) [%]
C[C@@H](C[C@H](CCO)c1cc(C(F)(F)F)cc(C(F)(F)F)c1)c1ccc2ccccc2c1 | 93.2 | 33% | 87.9 | 93.6 | 81.8 | 77.8 | 94.2 | 79.7
COc1ccc2nc3cc(Cl)ccc3c(Nc3ccc(N(C)C)cc3)c2c1 | 91 | 80.2% | 106 | 89.8 | 94.5 | 86.8 | 95.1 | 98.2
CC(C)(C)C(=O)OCOP(=O)(OCOC(=O)C(C)(C)C)C1CCCN(OC(=O)c2ccccc2)C1=O (centres undefined) | 36.9 | 9.43% (active) | 29.4 | 12.7 | 36 | 57.3 | 53 | 47.2
COc1ccc(OC)c(NC2=C(SCCc3ccccc3)C(=O)c3ccccc3C2=O)c1 | 92.2 | 91.2% | 90.8 | 62.8 | 84.6 | 92.2 | 85.7 | 83.3
O=C(Nc1ccc(N=Nc2ccccc2)cc1)c1cccc2ccccc12 | 85.3 | 21.3% | 71.6 | 65.9 | 77.5 | 57.1 | 69 | 37.6
Cc1cc(O)c2c(c1)C1OC(=O)CCCCCN1C1=C2C(=O)c2cccc(OC3CC(O)C(O)C(C)O3)c2C1=O (centres undefined) | 57.2 | 28.3% | 40.6 | 32.7 | 90.8 | 93.9 | 83.5 | 66.6
CC(=O)C(C(C)=O)C(c1ccccc1)C(C(C)=O)C(C)=O | 108 | 95.9% | 108 | 97.5 | 108 | 96.7 | 101 | 96.5
NS(=O)(=O)c1ccc(CCN2C(=O)/C(=C\c3ccc(Cl)cc3)C=C2c2ccc3ccccc3c2)cc1 | 108 | 96.4% | 98.8 | 90.5 | 103 | 99.1 | 101 | 95
COc1cc(NCCN(CC(C)C)CC(C)C)c2ncc(C)cc2c1 | 71.4 | 34.2% | 66.7 | 50.3 | 71.1 | 64.6 | 97.7 | 61
CC(C)c1ccc(/C=N/Nc2nc3ccccc3s2)cc1 | 101 | 85.5% | 62.9 | 81.6 | 99.2 | 98.5 | 103 | 94.5
CCCCCCC1(/C=N/NC(N)=O)NC(=O)NC1=O (centres undefined) | 107 | 102% | 103 | 110 | 99.3 | 98.1 | 96.3 | 97.3
CCc1cc2c(c3ccc(C(=O)CBr)cc13)CCCC2 | 107 | 86.4% | 95.9 | 99.8 | 92.2 | 105 | 98.3 | 107
Cc1cc2c3c(cccc3c1)C(=O)c1ccccc1-2 | 98.9 | 98.8% | 90.8 | 92.6 | 92 | 103 | 97.2 | 92.6
